The results in this text go back to PubChem BioAssay.

Experiment [1] is described as follows: modulation of C. elegans fzo-1 (AID 1259413).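 Also: fzo-1 mutant C. elegans worms in liquid wells.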 Particulars: C. elegans fzo-1 modulator screen, mean read-out; stronger effect = higher value.
Experiment [2] is described as follows: compounds altering circadian rhythm period length – cell-based, LOPAC library, luminescence reporter (AID 2774).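 Also: values are relative to mean of DMSO wells on each plate.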 Particulars: circadian reporter cells, at 7 µM, actives lie on both sides.
A short description of experiment [3]: P. berghei load reduction in hepatocytes – cell-based, HepG2, luciferase luminescence, HepG2 viability, primary screen (AID 624349; in the data active = parasite load remaining mostly below about 12%, no sharp cut-off; inactive = mostly above about 10%;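 also: 100% = mean of DMSO negative control wells on the same plate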). Particulars: P. berghei liver stage in HepG2, luciferase luminescence, concentration not given here; parasite load remaining: stronger effect = lower value; viability: measured here: HepG2 viability without parasites.
The subject of experiment [4] is Hepatitis C virus NS3 helicase. Description: blockers of NS3h binding to ssDNA – biochemical, fluorescence polarization, LOPAC1280 library, primary screen (AID 687035; in the data active = inhibition above about 37%). Particulars: Purified HCV NS3 helicase, Cy5-dT15 ssDNA binding fluorescence polarization; stronger effect = higher value; concentration not given here. (Polarisation of emitted light reports the rotation of a fluorescent probe.)

A short description of experiment [5]: compounds altering Cy5-DNA-NS3h complex signal – biochemical, LOPAC1280, artefact control for HCV NS3 helicase inhibitor project (AID 687037). Particulars: Cy5-DNA-NS3h complex fluorescence interference counterscreen.
Experiment [6] can be described thus: signal quenchers or enhancers, Cy5 substrate/SSB – biochemical, NIH Clinical Collection, E. coli SSB, artefact control for HCV NS3 helicase inhibitor project (AID 743268). Particulars: Cy5-oligo bound E. coli SSB, fluorescence interference.
Experiment [7] concerns Hepatitis C virus NS3 helicase. Description: blockers of NS3h binding to DNA – biochemical, fluorescence polarization, NIH Clinical Collection, primary screen (AID 743270). Particulars: NS3 helicase binding to Cy5-dT15 DNA, stronger effect = higher value, concentration not given here.
The target in experiment [8] is Single-stranded DNA-binding protein (Escherichia coli (strain K12)) (UniProt P0AGE0). Description: SSB-ssDNA binding inhibitors – biochemical, fluorescence polarization, NIH Clinical Collection, counter-screen for HCV NS3 helicase inhibitor project (AID 743271; in the data active = inhibition above about 28%). Particulars: E. coli SSB-DNA binding, stronger effect = higher value, concentration not given here.
Experiment [9] is described as follows: compounds distorting NS3 helicase fluorescence signal – biochemical, NIH Clinical Collection, artefact control for HCV NS3 helicase inhibitor project (AID 743272).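 Also: HCV NS3 helicase with a Cy5 labelled single stranded DNA probe.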 Particulars: fluorescence interference counterscreen, HCV NS3 helicase assay; stronger effect = lower value. (In general: A counterscreen serves to expose hits that act by an unwanted route or on another target.)

Experiment [10] deals with Neuropilin-2 / VEGF-C interaction (human). Put plainly: small molecules blocking Neuropilin-2/VEGF-C interaction – biochemical, microplate binding format, z-score (AID 743281). Particulars: microplate NRP2/VEGF-C binding assay; stronger effect = lower value.
Experiment [11] deals with Aerobactin synthetase IucA (Klebsiella pneumoniae). Put plainly: inhibition of K. pneumoniae IucA enzyme – biochemical, Tocris library, absorbance (AID 1345561).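 Also: 100% = enzyme without compound and 0% = no enzyme.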 Particulars: purified IucA enzyme assay, absorbance (OD) read-out; stronger effect = lower value;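 tested at 8 µM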.
The nature of experiment [12]: viability loss with induced miR-34 in A549 – imaging, A549 dox-inducible miR-34, nuclei and caspase counts, primary screen (AID 1347080;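 active = compounds whose cell count with miR-34 switched on is under 0.7 times the count with it off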). Particulars: A549 miR-34 inducible, Hoechst nuclei count, 48 h.
A short description of experiment [13]: blockers of cellular phospholipid synthesis – cell-based, LOPAC library, screen 4, primary screen (AID 1347384). Particulars: animal cells, phospholipid biosynthesis inhibition screen; at 10 µM.
A short description of experiment [14]: galactose survival enhancers in mitochondrial complex I cybrids – cell-based, galactose medium, ATP luminescence, primary screen (AID 1645843;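 active = z-score of at least 1.8 in each of two replicates, scored against plate mean and spread of sample wells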;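 also: positive z means more ATP and so rescue of galactose-driven cybrid death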). Particulars: complex I mutant cybrid cells, 72 h, stronger effect = higher value.
A short description of experiment [15]: compounds altering viability of human ES cells (AID 493140).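 Also: cells exposed to compounds for four days before counting.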 Particulars: human embryonic stem cell survival screen; stronger effect = higher value.
A short description of experiment [16]: viability loss in pontine glioma line – cell-based, SU-DIPG-XVII, MIPE5.0, CellTiter-Glo, qHTS, dose response (AID 1347060; cut-off not given, nearly all actives have AC50 up to about 26 µM). Particulars: CellTiter-Glo ATP luminescence. Background: Cellular ATP, detected with luciferase, serves as a proxy for viable cell number.
Experiment [17] can be described thus: viability loss in pontine glioma line – cell-based, SU-DIPG-XIII, MIPE4.0, CellTiter-Glo, qHTS, dose response (AID 1347061; cut-off not given, nearly all actives have AC50 up to about 37 µM;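 also: cells exposed to compound for 48 hours before readout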). Particulars: CellTiter-Glo ATP luminescence.
The nature of experiment [18]: viability loss in pontine glioma line – cell-based, JHH-DIPG-1, MIPE4.0, CellTiter-Glo, qHTS, dose response (AID 1347062; cut-off not given, nearly all actives have AC50 up to about 27 µM). Particulars: JHH-DIPG-1 viability, CellTiter-Glo ATP luminescence.
Experiment [19] in a line: viability loss in pontine glioma line – cell-based, SU-DIPG-IV, MIPE4.0, CellTiter-Glo, qHTS, dose response (AID 1347063; cut-off not given, nearly all actives have AC50 up to about 30 µM;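 also: compound exposure lasted 48 hours before the viability readout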). Particulars: CellTiter-Glo ATP luminescence.
A short description of experiment [20]: viability loss in pontine glioma line – cell-based, SU-DIPG-XXV, MIPE5.0, CellTiter-Glo, qHTS, dose response (AID 1347065; cut-off not given, nearly all actives have AC50 up to about 26 µM;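 also: cells exposed to compound for 48 hours before ATP readout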). Particulars: CellTiter-Glo ATP luminescence.
Experiment [21] can be described thus: growth inhibition of DIPG cells – cell-based, MIPE4.0 library, CellTiter-Glo luminescence, qHTS (AID 1347066; cut-off not given, nearly all actives have AC50 up to about 30 µM;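 also: cells exposed to compound for 48 hours before readout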). Particulars: SU-DIPG-VI viability, CellTiter-Glo ATP luminescence.
The nature of experiment [22]: JHH-DIPG-1 glioma cell viability, MIPE5.0 library, CellTiter-Glo luminescence, qHTS (AID 1347067; cut-off not given, nearly all actives have AC50 up to about 26 µM;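 also: cells exposed to compound for 48 hours before readout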). Particulars: JHH-DIPG-1 glioma viability, CellTiter-Glo ATP luminescence.
The nature of experiment [23]: growth inhibition of DIPG cells – cell-based, MIPE5.0 library, qHTS (AID 1347068; cut-off not given, nearly all actives have IC50 up to about 30 µM). Particulars: SU-DIPG-XXV viability.
The nature of experiment [24]: MELAS cybrid and Rieske KO viability enhancers – cell-based, MELAS cybrids, Rieske KO mouse fibroblasts, CellTiter-Glo, primary screen (AID 1508586;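 active = mean z-score across replicates of 1.96 or higher in either the MELAS or the Rieske mutant cell line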;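 also: z relative to plate mean and SD of compound and empty wells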). Particulars: low glucose.
The target in experiment [25] is ATP-dependent translocase ABCB1 (Homo sapiens) (UniProt P08183). Put plainly: P-glycoprotein substrate transport blockade – cell-based (AID 377; in the data active = fluorescence slope change above about 50%). Particulars: MDR1-expressing cells, fluorescent substrate accumulation slope; stronger effect = higher value; concentration not given here.
Setting [26] is: stronger effect = lower value, cell number ratio, induced over uninduced.
The mark [27] stands for this setting: measured here: relative caspase fold change +Dox/-Dox.
The mark [28] stands for this setting: measured here: total cells with miR-34 induction, stronger effect = lower value.
Setting [29] is: measured here: total cells without miR-34 induction.

What is called viability is the share of living cells, or the viability signal relative to a control. What is called inhibition is the drop in the measured response relative to a control, in per cent. The remaining activity is the signal under treatment as a percentage of the control signal.

Structures are written as SMILES. Values joined by “and” are separate entries in the source; they are usually repeats but may differ in a detail not shown here. Identical values can stand only once. Records with an inconclusive call do not appear. Active and inactive are the calls of the source. Unless noted, no rule for the calls is given here.

ATP-dependent translocase ABCB1 (Homo sapiens), sequence (P08183 whole entry, looked up): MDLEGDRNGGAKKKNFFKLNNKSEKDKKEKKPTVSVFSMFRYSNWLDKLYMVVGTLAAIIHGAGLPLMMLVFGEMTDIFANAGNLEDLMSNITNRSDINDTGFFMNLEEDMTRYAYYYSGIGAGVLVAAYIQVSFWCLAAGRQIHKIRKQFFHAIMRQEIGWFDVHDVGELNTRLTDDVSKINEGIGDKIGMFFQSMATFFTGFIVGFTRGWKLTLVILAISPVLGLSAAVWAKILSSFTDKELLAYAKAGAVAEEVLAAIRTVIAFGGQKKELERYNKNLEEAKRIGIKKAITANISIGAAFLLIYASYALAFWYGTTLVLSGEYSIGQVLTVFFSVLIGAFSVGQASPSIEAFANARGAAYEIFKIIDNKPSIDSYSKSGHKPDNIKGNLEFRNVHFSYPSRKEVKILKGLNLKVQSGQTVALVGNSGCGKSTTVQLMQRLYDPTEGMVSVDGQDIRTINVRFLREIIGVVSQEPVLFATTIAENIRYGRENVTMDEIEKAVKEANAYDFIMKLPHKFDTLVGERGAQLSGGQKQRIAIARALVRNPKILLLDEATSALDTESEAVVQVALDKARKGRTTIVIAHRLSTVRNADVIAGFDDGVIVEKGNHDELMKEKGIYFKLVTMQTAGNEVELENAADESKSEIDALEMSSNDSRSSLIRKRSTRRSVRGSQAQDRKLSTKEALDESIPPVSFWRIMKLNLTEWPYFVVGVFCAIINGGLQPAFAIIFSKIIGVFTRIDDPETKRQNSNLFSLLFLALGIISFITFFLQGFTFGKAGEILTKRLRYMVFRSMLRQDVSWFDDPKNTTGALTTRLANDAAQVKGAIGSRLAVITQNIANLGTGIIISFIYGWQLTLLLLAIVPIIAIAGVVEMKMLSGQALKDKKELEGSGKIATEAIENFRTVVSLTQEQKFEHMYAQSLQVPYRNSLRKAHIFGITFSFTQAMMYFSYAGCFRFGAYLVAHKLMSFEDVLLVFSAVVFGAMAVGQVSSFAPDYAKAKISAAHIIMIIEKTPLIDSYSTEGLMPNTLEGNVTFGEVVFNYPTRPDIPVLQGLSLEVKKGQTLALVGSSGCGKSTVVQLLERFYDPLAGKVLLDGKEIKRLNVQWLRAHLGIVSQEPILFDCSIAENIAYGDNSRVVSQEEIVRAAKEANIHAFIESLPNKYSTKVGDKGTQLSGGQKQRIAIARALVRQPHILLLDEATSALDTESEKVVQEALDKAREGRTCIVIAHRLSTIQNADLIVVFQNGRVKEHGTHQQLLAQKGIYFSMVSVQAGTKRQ

Take `CC1(C)O[C@@H]2C[C@H]3[C@@H]4CCC5=CC(=O)C=CC5(C)[C@@]4(F)[C@@H](O)CC3(C)C2(C(=O)CO)O1` (stereo partly specified): the mean signal in experiment [1] is 258 (inactive).
As to `CN1CCc2cc(Cl)c(O)cc2[C@@H](c2ccccc2)C1`, the period change in [2] is 0.17 h (inactive). For the same molecule, the parasite load remaining in experiment [3] is 38.6% (inactive). The same molecule gave a viability in [3] of 72.6%. Besides, the inhibition in experiment [4] was -1% (inactive); in [7] it was -5.46% (inactive); in experiment [8], -6.69% (inactive). For the same molecule, in experiment [5], the fluorescence ratio (interference) is 1 (inactive). Besides, the values for the fluorescence ratio in [6] and in experiment [9] were 0.96 (inactive) and 1.01 (inactive), respectively. For the same molecule, the z-score in experiment [10] was -1.33 (inactive); in [14], -0.095 (inactive) and 0.675 (inactive). Also, the mean signal in [1] is 255 (inactive). The remaining activity in experiment [11] was 107% (inactive). Further, the fold change in experiment [12] (setting [26]) is 0.95 (inactive) and 0.955 (inactive); in experiment [12] (setting [27]), 1.25 and 1.04. The cell count in [12] (setting [28]) was 9640 and 8960; in [12] (setting [29]), 10100 and 9370. Also, in [13], the call was inactive.
For the molecule `CCCCC[C@H](O)/C=C/[C@H]1[C@H](O)CC(=O)[C@@H]1CCCCCCC(=O)O`, the survival in experiment [15] is 35.2 (inactive) and 136 (inactive). The parasite load remaining in experiment [3] is 87.1% (inactive) and 65% (inactive) and 24% (inactive). Further, in experiment [3], the viability is 70.2% and 67.7% and 65.5%. Also, the values for the fluorescence ratio in [6] and in experiment [9] were 0.87 (inactive) and 0.98 (inactive), respectively. In addition, the inhibition in experiment [7] was -3.71% (inactive); in experiment [8] it was -0.39% (inactive). Also, the z-score in experiment [10] was -0.575 (inactive); in [24] (MELAS cybrid survival, CellTiter-Glo 48 h, stronger effect = higher value), -0.41 (inactive) and -0.106 (inactive); in experiment [24] (Rieske KO mouse fibroblast survival, CellTiter-Glo 72 h), -0.367 and -0.604; in experiment [14], 0.265 (inactive) and 0.315 (inactive). Also, the mean signal in experiment [1] was 268 (inactive). Further, in experiment [11], the remaining activity is 115% (inactive). Besides, the outcome in experiment [16], in [17], in [18], in [19], in experiment [20] and in [21] was inactive. Further, the outcome in [22] and in [23] was inactive.
Take `C[C@H]1O[C@@H](O[C@H]2[C@@H](O)C[C@H](O[C@H]3[C@@H](O)C[C@H](O[C@H]4CCC5(C)[C@H](CC[C@@H]6[C@@H]5C[C@@H](O)C5(C)C(C7=CC(=O)OC7)CCC65O)C4)O[C@@H]3C)O[C@@H]2C)C[C@H](O)[C@@H]1O` (stereo partly specified): in experiment [1], the mean signal was 250 (inactive).
On to `COc1cccc2c1C(=O)c1c(O)c3c(c(O)c1C2=O)C[C@@](O)(C(C)=O)C[C@@H]3OC1CC(N)C(O)C(C)O1` (stereo partly specified), for which the fluorescence slope change in experiment [25] is 95.8% (active). Further, the survival in [15] was 2.17 (inactive). The parasite load remaining in experiment [3] is -2.09% (inactive) and 8.79% (inactive). Moreover, the viability in experiment [3] was 1.35% and 23.3%. Besides, the fluorescence ratio is 1.07 (inactive) in experiment [6] and 0.55 (active) in [9]. Also, the results for the inhibition in experiment [7] and in experiment [8] were 6.82% (inactive) and 3.34% (inactive), respectively. In addition, the mean signal in experiment [1] was 273 (inactive). Moreover, the remaining activity in experiment [11] was 110% (inactive). The fold change was 1.08 (inactive) and 1.04 (inactive) in experiment [12] (setting [26]); 0.669 and 0.978 in [12] (setting [27]). Moreover, the cell count in experiment [12] (setting [28]) was 1690 and 2610; in experiment [12] (setting [29]), 1560 and 2520. The z-score in experiment [14] was -1.5 (inactive) and -0.935 (inactive).
